Source: PubChem BioAssay (Tox21)
A number with no mark means an inactive call. Records with an inconclusive call do not appear. Where a call stands in place of a potency, no number is given. Calls of active or inactive are those of the source. The call rests on the fitted dose curve; in most records, active means well fitted curve in the direction sought with a large enough effect in the repeat runs; inconclusive means weak or mixed curves; inactive means no such curve, though single readings can be large; an effect the other way counts as inactive or inconclusive.

assay: qHTS assay for small molecule disruptors of the mitochondrial membrane potential (AID 720635); conditions: HepG2 mitochondrial membrane potential, Mito-MPS dye ratio; series mostly up to 83.2 µM; further: potency means the concentration at half of the fitted maximal effect
In short: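 Mitochondrial membrane potential tracked with Mito-MPS dye, red aggregates (ex 540/em 590 nm) against green monomers (ex 490/em 535 nm). Compound treatment 1 hr at 37C, dye 30 min in HepG2.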

| Compound | Potency | ratio activity, negative = MMP loss |
| --- | --- | --- |
| CSc1ccc(C=O)cc1 | inactive | – |
| NCC[C@H](O)C(=O)N[C@@H]1C[C@H](N)[C@@H](O[C@H]2O[C@H](CN)[C@@H](O)[C@H](O)[C@H]2O)[C@H](O)[C@H]1O[C@H]1O[C@H](CO)[C@@H](O)[C@H](N)[C@H]1O | inactive | – |
| CCCCCCCCCCCCCCC | inactive | – |
| CC(C)(C)N(CCO)CCO | inactive | – |
| COc1cc(C)cc(O)c1 | inactive | – |
| COc1ccc(NC(C)=O)cc1 | inactive | – |
| COC(C(=O)O)c1ccccc1 (configuration not stated) | inactive | – |
| COc1ccc(COC=O)cc1 | inactive | – |
| CCCCC=O | inactive | – |
| NC(N)=NS(=O)(=O)c1ccc(N)cc1 | inactive | – |
| NC(=O)c1ncn([C@@H]2O[C@H](CO)[C@@H](O)[C@H]2O)c1O | inactive | – |
| NC(=S)Nc1cccc2ccccc12 | – | -26.9% [at 8.08 µM] |
| CC(=O)NC(Cc1ccccc1)C(=O)O (configuration not stated) | inactive | – |
| CC(C)(O)Cc1ccccc1 | inactive | – |
| CC12CCC(CC1=O)C2(C)C (configuration not stated) | inactive | – |
| C=C(C)C1CC=C(C)C(O)C1 (configuration not stated) | inactive | – |
| CC1CCN(CCCC(=O)c2ccc(F)cc2)CC1 | inactive | – |
| CC1=CC(=O)CCC1 | inactive | – |
| CCOC(=O)[C@H](CCc1ccccc1)N[C@@H](C)C(=O)N1CCC[C@H]1C(=O)O | inactive | – |
| CCCCCC[C@@H](CCC)C(=O)O | inactive | – |
| CCCCC1CCCCC(=O)O1 (configuration not stated) | inactive | – |
| CC1=CCC2C(C1)C2(C)C (configuration not stated) | 48.6 µM (active) | – |

assay: qHTS assay to test for compound auto fluorescence at 590 nm (red) in HepG2 cells (AID 720674); conditions: HepG2 autofluorescence, red 540/590 nm, 1 h; series mostly up to 91.3 µM
In short: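 Red autofluorescence (Ex/Em 540/590 nm, Rose Bengal sodium equivalents) was measured in HepG2 cells, 2,000 per well in MEM plus 10% FBS, plated overnight at 37 C. Readings were taken 1 hr after adding 23 nL compound or DMSO, at 37 C and 5% CO2.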

| Compound | outcome | fluorescence, relative to Rose Bengal |
| --- | --- | --- |
| CC(=O)OC(C)(C)C | inactive | – |
| CC(C)(O)c1ccccc1 | inactive | – |
| OCC(CO)(CO)COCC(CO)(CO)CO | inactive | – |
| C[C@H](O)C(=O)Nc1c(I)c(C(=O)NC(CO)CO)c(I)c(C(=O)NC(CO)CO)c1I | – | 0.0368% [at 18.6 µM] |
| NCC[C@H](O)C(=O)N[C@@H]1C[C@H](N)[C@@H](O[C@H]2O[C@H](CN)[C@@H](O)[C@H](O)[C@H]2O)[C@H](O)[C@H]1O[C@H]1O[C@H](CO)[C@@H](O)[C@H](N)[C@H]1O | inactive | – |
| CCN1CCN(c2cc3c(cc2F)c(=O)c(C(=O)O)cn3C2CC2)CC1 | inactive | – |
| C/C=C1\C(=O)C[C@H]2[C@@H]3CCC4=CC(=O)CC[C@]4(C)[C@H]3CC[C@]12C | inactive | – |
| c1cc(CN2CCCCC2)cc(OCCCNc2nc3ccccc3s2)c1 | inactive | – |
| CC(C)(C)N(CCO)CCO | inactive | – |
| COc1cc(C)cc(O)c1 | inactive | – |
| COc1ccc(NC(C)=O)cc1 | inactive | – |
| CC(=O)c1ccc(C)cc1 | inactive | – |
| COC(C(=O)O)c1ccccc1 (configuration not stated) | inactive | – |
| COc1ccc(COC=O)cc1 | inactive | – |
| CCCCC=O | inactive | – |
| C#CC(O)CCCCC (configuration not stated) | inactive | – |
| COc1cc(CCC(C)=O)ccc1O | inactive | – |
| NC(N)=NS(=O)(=O)c1ccc(N)cc1 | – | -0.133% [at 18.6 µM] |
| NC(=S)Nc1cccc2ccccc12 | – | -0.163% [at 3.72 µM] |
| CC(=O)NC(Cc1ccccc1)C(=O)O (configuration not stated) | inactive | – |
| CC(C)(O)Cc1ccccc1 | inactive | – |
| Cc1ccccc1Br | inactive | – |
| CC12CCC(CC1=O)C2(C)C (configuration not stated) | inactive | – |
| CC1CCN(CCCC(=O)c2ccc(F)cc2)CC1 | inactive | – |
| C1CCCCCCCCCCC1 | – | -0.0148% [at 18.6 µM] |
| COC(=O)[C@H]1[C@H]2C[C@@H]3c4[nH]c5cc(OC)ccc5c4CCN3C[C@H]2C[C@@H](OC(=O)COc2ccc(OC)cc2)[C@@H]1OC | inactive | – |
| CC1=CC(=O)CCC1 | inactive | – |
| CCCCCC[C@@H](CCC)C(=O)O | inactive | – |
| CCCCC1CCCCC(=O)O1 (configuration not stated) | inactive | – |
| CC1=CCC2C(C1)C2(C)C (configuration not stated) | inactive | – |

assay: qHTS assay to test for compound auto fluorescence at 535 nm (green) in HepG2 cells (AID 720675); conditions: green autofluorescence 485/535 nm, 1 h; series mostly up to 91.3 µM

| Compound | outcome | fluorescence, % of fluorescein control |
| --- | --- | --- |
| CC(=O)OC(C)(C)C | inactive | – |
| CC(C)(O)c1ccccc1 | inactive | – |
| OCC(CO)(CO)COCC(CO)(CO)CO | inactive | – |
| C[C@H](O)C(=O)Nc1c(I)c(C(=O)NC(CO)CO)c(I)c(C(=O)NC(CO)CO)c1I | – | 0.0325% [at 18.6 µM] |
| CSc1ccc(C=O)cc1 | inactive | – |
| NCC[C@H](O)C(=O)N[C@@H]1C[C@H](N)[C@@H](O[C@H]2O[C@H](CN)[C@@H](O)[C@H](O)[C@H]2O)[C@H](O)[C@H]1O[C@H]1O[C@H](CO)[C@@H](O)[C@H](N)[C@H]1O | inactive | – |
| CCN1CCN(c2cc3c(cc2F)c(=O)c(C(=O)O)cn3C2CC2)CC1 | inactive | – |
| CCCCCCCCCCCCCCC | inactive | – |
| C/C=C1\C(=O)C[C@H]2[C@@H]3CCC4=CC(=O)CC[C@]4(C)[C@H]3CC[C@]12C | inactive | – |
| c1cc(CN2CCCCC2)cc(OCCCNc2nc3ccccc3s2)c1 | inactive | – |
| CC(C)(C)N(CCO)CCO | inactive | – |
| COc1cc(C)cc(O)c1 | inactive | – |
| COc1ccc(NC(C)=O)cc1 | inactive | – |
| CC(=O)c1ccc(C)cc1 | inactive | – |
| COC(C(=O)O)c1ccccc1 (configuration not stated) | inactive | – |
| COc1ccc(COC=O)cc1 | inactive | – |
| CCCCC=O | inactive | – |
| C#CC(O)CCCCC (configuration not stated) | inactive | – |

| Compound | outcome | fluorescence, % of fluorescein control |
| --- | --- | --- |
| COc1cc(CCC(C)=O)ccc1O | inactive | – |
| NC(N)=NS(=O)(=O)c1ccc(N)cc1 | – | 0.0157% [at 18.6 µM] |
| NC(=O)c1ncn([C@@H]2O[C@H](CO)[C@@H](O)[C@H]2O)c1O | inactive | – |
| NC(=S)Nc1cccc2ccccc12 | – | 0.0274% [at 3.72 µM] |
| CC(=O)NC(Cc1ccccc1)C(=O)O (configuration not stated) | inactive | – |
| CC(C)(O)Cc1ccccc1 | inactive | – |
| Cc1ccccc1Br | inactive | – |
| CC12CCC(CC1=O)C2(C)C (configuration not stated) | inactive | – |
| C=C(C)C1CC=C(C)C(O)C1 (configuration not stated) | inactive | – |
| CC1CCN(CCCC(=O)c2ccc(F)cc2)CC1 | inactive | – |
| C1CCCCCCCCCCC1 | – | -0.001% [at 18.6 µM] |
| COC(=O)[C@H]1[C@H]2C[C@@H]3c4[nH]c5cc(OC)ccc5c4CCN3C[C@H]2C[C@@H](OC(=O)COc2ccc(OC)cc2)[C@@H]1OC | inactive | – |
| CC1=CC(=O)CCC1 | inactive | – |
| CCOC(=O)[C@H](CCc1ccccc1)N[C@@H](C)C(=O)N1CCC[C@H]1C(=O)O | inactive | – |
| CCCCCC[C@@H](CCC)C(=O)O | inactive | – |
| CCCCC1CCCCC(=O)O1 (configuration not stated) | inactive | – |
| CC1=CCC2C(C1)C2(C)C (configuration not stated) | inactive | – |
